Hits are enriched below; roughly 3.4% of the tested compounds scored in any of these assays.
HGIII-sPLA2 inh: Blocks human group III sPLA2 activity; Q9NZ20; QFRET BODIPY PC-A2 liposome hydrolysis, fluorescence; inhibition, % at 12.2 µM; 370,000 compounds, 0.56% hits; AID 743126;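 active = inhibition above mean plus 3 SD of compounds lying within the high and low control bounds, cut at about 19% in these data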
Target sequence (Q9NZ20 whole entry, looked up): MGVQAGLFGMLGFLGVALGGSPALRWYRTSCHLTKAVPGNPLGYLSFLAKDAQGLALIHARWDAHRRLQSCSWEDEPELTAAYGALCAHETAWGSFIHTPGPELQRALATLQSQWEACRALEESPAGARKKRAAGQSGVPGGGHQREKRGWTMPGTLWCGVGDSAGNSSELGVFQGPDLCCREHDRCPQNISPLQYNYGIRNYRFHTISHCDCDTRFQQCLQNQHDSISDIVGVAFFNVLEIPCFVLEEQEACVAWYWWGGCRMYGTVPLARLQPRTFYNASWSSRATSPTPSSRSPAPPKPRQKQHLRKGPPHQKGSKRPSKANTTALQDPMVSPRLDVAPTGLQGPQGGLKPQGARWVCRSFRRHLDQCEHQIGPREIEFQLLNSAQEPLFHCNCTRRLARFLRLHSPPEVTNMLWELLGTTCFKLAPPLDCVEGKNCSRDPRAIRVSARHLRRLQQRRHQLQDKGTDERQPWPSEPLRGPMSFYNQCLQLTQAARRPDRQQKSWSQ
PLCg1 inh: blocks human PLC-gamma1 enzyme activity | P19174 | AID 720700 | inhibition, % at 12.2 µM | purified PLC-gamma1, fluorogenic substrate, fluorescence | 370,000 compounds, 0.84% hits; in the data active = inhibition above about 9.5%
KLK7 zymogen act: proKLK7 (human) activation, primary screen; P49862; purified proKLK7, EDANS-DABCYL substrate fluorescence; 100% is mature enzyme control, 0% vehicle; activation, % at 7 µM; 370,000 compounds, 0.9% hits; AID 652039;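 active = activation above the mean of all tested compounds plus 3 SD, computed per campaign excluding outliers beyond control limits, cut at about 13% in these data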
ADAM17 inh: ADAM17 inhibition, QFRET primary screen | P78536 | recombinant ADAM17, EDANS/DABCYL FRET peptide cleavage | inhibition, % at 6.95 µM | 370,000 compounds, 0.83% hits;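 active = inhibition above the mean of compounds lying between control limits plus 3 SD, set per campaign, cut at about 8.5% in these data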
PLCb3 inh: inhibitors of human phospholipase C beta3; AID 720704; inhibition, % at 12.2 µM; Q01970; Purified PLC-beta3, fluorogenic substrate, fluorescence; 370,000 compounds, 0.18% hits; in the data active = inhibition above about 11%
ADAM10 inh: inhibits human ADAM10 | AID 720582 | recombinant ADAM10, EDANS/DABCYL FRET peptide cleavage, 3 h | O14672 | 370,000 compounds, 0.62% hits | inhibition, % at 7 µM;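 active = inhibition above a per-campaign cutoff equal to the mean of compounds falling between control-based bounds plus 3 SD, cut at about 20% in these data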
Of the large screens only hits and unclear results are named; the others gave an inactive call; ! = not active in a repeat.

Cc1ccccc1CSCC(=O)NC(=O)NCc1ccco1	none
COC(=O)C1=CNC=C(C(=O)OC)C1c1cccc2ccccc12	none
O=C(CN1C(=O)CCSc2ccccc21)Nc1ccc(Cl)c(Cl)c1	none
COc1ccc(F)cc1-c1cc(C(=O)N2CCc3ccccc3C2)[nH]n1	PLCg1 inh 11.1, PLCb3 inh 10.7
O=C(NNC(=O)c1ccc2ccccc2c1)Nc1ccc(F)cc1	none
C=CC[C@@H](CC(=O)N(CCO)Cc1ccccc1)C(=O)N[C@@H](COC(=O)[C@H](CC=C)CC(=O)OC(C)(C)C)Cc1c[nH]c2ccccc12	ADAM17 inh 22.2, ADAM10 inh 35.0
CCn1c(COc2ccc(Cl)cc2)nnc1SCC(=O)Nc1ccc(Oc2ccccc2)cc1	none
Cc1cc(=O)oc2c(CN(CC(C)C)CC(C)C)c(O)ccc12	KLK7 zymogen act 34.8
CCOC(=O)c1cc(-c2csc(-c3cccc(Cl)c3)n2)on1	none
COc1cc(C2NCC(c3ccc(Cl)cc3Cl)c3c2[nH]c2ccccc32)cc(OC)c1OC (stereo not given)	ADAM17 inh 22.0, ADAM10 inh 46.5
C=CCC[C@H](Cc1ccc(F)cc1)C(=O)OC[C@H](Cc1c[nH]c2ccccc12)NC(=O)[C@@H](CC=C)CC(=O)NCCO	PLCg1 inh 12.3, ADAM10 inh 26.0
CCc1ccccc1N=Nc1c(N)[nH]n(-c2ccccc2)c1=O	none
Cc1nc2c(OCCC3CCCCC3)cccn2c1N(C)C(=O)CCC1CCCC1	none
CCCc1nc2ccccc2c(C(=O)OCC(=O)Nc2cccc(S(=O)(=O)N3CCOCC3)c2)c1CC	ADAM17 inh 16.8, ADAM10 inh 32.1
COc1cc2c(cc1OC)CN(C(=O)CSc1ccc(F)cc1)CC2	none
Clc1cccc(CNC2CCC23CCCCC3)c1 (stereo not given)	none (no result: KLK7 zymogen act)
Cc1ccc(OCC(C)CN2CCC(C(O)(c3ccccc3)c3ccccc3)CC2)cc1 (stereo not given)	none
O=C(NCc1ccc(Cl)c(Cl)c1)O[C@H]1CC[C@@]23CCCN2C(=O)CCC[C@H]3C1	none (no result: KLK7 zymogen act)
O=C(c1cc(-c2ccc(Cl)cc2)n[nH]1)N1CCc2ccccc2C1	none
CC(=O)c1c(C)[nH]c(C(=O)OCC(=O)Nc2cc(Cl)ccc2[N+](=O)[O-])c1C	PLCg1 inh 10.8
Cc1cc(N2CCNC[C@H]2C)ccc1N1CCS(=O)(=O)CC1	none
COC(=O)C1=C(C)N(Cc2cccc(C(F)(F)F)c2)C(=NCc2ccc3c(c2)OCO3)NC1c1ccccc1C(F)(F)F (stereo not given)	none
Fc1ccccc1/C=N/Nc1ncnc2nc[nH]c12	PLCg1 inh 9.8
N=c1c(-c2nc3ccccc3[nH]2)cc(C(=O)c2ccco2)nn1-c1ccccc1	HGIII-sPLA2 inh 24.5
O=C(NCC1CCCO1)c1ccc(Oc2ccc([N+](=O)[O-])cc2)cc1 (stereo not given)	none
Cc1ccc(CSC(Nc2ccc(F)cc2)=C(C#N)C#N)cc1	ADAM10 inh 21.3
CCNC(=O)CSc1nc2ccccc2c(=O)n1-c1cccc(OC)c1	none
C=CC[C@@H](CC(=O)N[C@H](CO)Cc1ccccc1)C(=O)N[C@H](COC(=O)[C@H](CC=C)CC(=O)OC(C)(C)C)Cc1c[nH]c2ccccc12	PLCg1 inh 10.3, ADAM17 inh 16.6, ADAM10 inh 28.7
O=S(=O)(Nc1cccc(-c2cn3ccsc3n2)c1)c1ccc(F)cc1	none
CCNC(=O)N(C(=O)NCC)n1c(C)nnc1C	KLK7 zymogen act 15.7
CCN1C[C@@H]2[C@@H]3C(=O)N(Cc4ccccc4)C(=O)[C@@H]3[C@](C)(C1=O)N2C(=O)c1ccccc1	PLCb3 inh 11.2
O=C(CCCN1C(=O)S/C(=C\c2ccccc2)C1=O)NNC(=O)c1ccccc1O	HGIII-sPLA2 inh 24.5
COc1ccccc1CN1CC(C(=O)N(C)CCc2ccccn2)CCC1=O (stereo not given)	PLCb3 inh 13.3
O=C(N/N=C/c1cccs1)c1[nH]ncc1Br	PLCg1 inh 12.4
O=C(CCCN1C(=O)/C(=C/c2ccccc2Cl)SC1=S)NNC(=O)c1ccc(Cl)cc1Cl	ADAM10 inh 20.8
CCOC(=O)N1CCN(C(=O)C[C@@H]2C(=O)N(Cc3ccc(OC)cc3)C3=CCN(C(=O)OC(C)(C)C)C[C@]32C(=O)OCC)CC1	none
CC[C@]12c3[nH]c4ccc(Cl)cc4c3CCN1C(=O)[C@@H](CC(=O)NCC13CC4CC(CC(C4)C1)C3)C[C@@H]2C(=O)N1CCN(C(=O)c2ccco2)CC1	ADAM10 inh 35.5
COc1ccc(/C=C2/C(=O)N(c3ccccc3)N=C2C)cc1OC	PLCg1 inh 18.5
Oc1ccc(Cl)cc1-c1cc(-c2ccccc2)n[nH]1	ADAM10 inh 23.0
CC(=O)Oc1ccc(/C=C2/C(=O)N(c3ccccc3)N=C2C)cc1	PLCg1 inh 30.8
O=[N+]([O-])c1cc(/C=N/Nc2nc3ccccc3[nH]2)c(O)cc1O	PLCg1 inh 47.8
CC(C)(C)c1ccc(S(=O)(=O)N(CCCN2CCOCC2)Cc2cccs2)cc1	PLCg1 inh 10.4!
N#Cc1c(C(F)(F)F)cc(-c2ccccc2)[nH]c1=O	KLK7 zymogen act 25.5
O=C(Nc1ccccc1Cl)c1cc(C2CCCN(C(=O)c3ccccc3)C2)on1 (stereo not given)	PLCb3 inh 10.8
COc1ccccc1-c1c(C(F)(F)F)oc2c(CN(C)C)c(O)ccc2c1=O	none
Cc1cccc(C(=O)N2CCC(=O)N(C(COCc3ccccc3)Cc3ccccc3)CC2)c1 (stereo not given)	PLCg1 inh 15.0
COC(=O)C(C(=O)OC)C1C=CCN(C(C)=O)C1 (stereo not given)	PLCg1 inh 28.8
COC(=O)c1cc(-c2ccc(-c3ccccc3)c(F)c2)c(=O)n2c1CCC2	none
S=c1[nH]nc(-c2ccncc2)n1Cc1ccco1	none
CCc1nn(CC(=O)NCCCN(CC)Cc2ccccc2)c(=O)c2cc3sccc3n12	PLCg1 inh 10.6
COc1ccc2oc(=O)c(C(=O)Oc3ccc(NC(C)=O)cc3)cc2c1	KLK7 zymogen act 214.9
O=C(Nc1nccs1)c1ccccc1N=Cc1ccccc1	KLK7 zymogen act 41.9
CC(=O)c1cc(-c2ccc(S(C)(=O)=O)cc2)c(=O)n2c1CCC2	none
Cc1cc(NC(=O)CCc2c[nH]c3ccccc23)ccc1Oc1cccnc1	none
